AMA1-RON2 inh = qHTS for Inhibitors of AMA1-RON; Towards Development of Antimalarial Drug Lead: Primary Screen; Plasmodium falciparum AMA1 (3D7) - RON2 peptide interaction; AlphaScreen AMA1-biotinylated RON2 peptide binding; Potency, µM (titrated, usually from 58.2 µM), for inactives: at the top dose activity change, negative = inhibition, usual class: inhibitors; 360,000 compounds, 0.2% hits; AID 720542, 2013;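 note: potency is the fitted concentration of half-maximal effect; 0% = vehicle wells and -100% = peptide control; nearly all actives have a fitted effect of over 45% in size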
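AMA1 (3D7) with his tag at 25 nM final met compounds first, then biotinylated RON2 peptide at 25 nM; detection used donor plus acceptor beads, 10 µg/mL apiece, read by AlphaScreen after 30 min at room temperature.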
AmpC inh detg = qHTS Inhibitors of AmpC Beta-Lactamase (assay with detergent); Potency, µM (series often up to 114 µM), for the others: top-dose activity change, negative = inhibition, actives largely listed as inhibitors; P00811; AmpC hydrolysis of nitrocefin, absorbance 480 nm, 0.01% Triton; 370,000 compounds, 0.041% hits; AID 485294, 2010;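 note: potency is the fitted concentration of half-maximal effect; 0% = no-compound wells and -100% = no-enzyme wells; nearly all actives have a fitted effect of over 25% in size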
Target sequence (P00811 whole entry, looked up): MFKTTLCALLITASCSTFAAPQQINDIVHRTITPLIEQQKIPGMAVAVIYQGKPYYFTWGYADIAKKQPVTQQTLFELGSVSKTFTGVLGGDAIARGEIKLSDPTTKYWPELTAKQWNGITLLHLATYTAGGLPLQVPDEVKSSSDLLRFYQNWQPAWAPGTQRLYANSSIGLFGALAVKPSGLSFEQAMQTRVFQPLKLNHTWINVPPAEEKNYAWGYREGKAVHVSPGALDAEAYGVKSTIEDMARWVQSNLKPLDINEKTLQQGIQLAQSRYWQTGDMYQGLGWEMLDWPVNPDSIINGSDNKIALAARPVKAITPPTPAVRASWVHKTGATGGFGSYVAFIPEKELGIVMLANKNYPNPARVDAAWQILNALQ
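20 mM phosphate pH 7.0 + 0.01% (detergent screen) or 0.0001% Triton X-100; 5.3 nM AmpC reagent; cpd preinc 15 min RT; nitrocefin (800 uM stock) to start; A480 q20 s × 4 min; Activity was normalised to no-enzyme and no-compound control wells.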
SARS PLP yeast = qHTS of Yeast-based Assay for SARS-CoV PLP; 330,000 compounds, 0.19% hits; S. cerevisiae expressing SARS-CoV PLpro, growth rescue; Potency, µM (titrated, usually from 32.9 µM), for inactives: at the highest dose activity, positive = growth rescue, actives largely listed as activators; calls by dose curve; note: potency is the fitted concentration of half-maximal effect; 0% is about no effect; nearly all actives have a fitted effect of over 55% in size
Shiga toxin inh = A qHTS for Small Molecule Inhibitors of Shiga Toxin. Vero cells, Shiga toxin protein synthesis inhibition reporter. inhibition, % at 38.7 µM. 290,000 compounds, 9.2% hits. AID 2315, 2010; in the data active = inhibition mostly above about 28%, no sharp cut-off; inactive = mostly below about 43%; note: 0% is about no effect
AmpC no deterg = qHTS Inhibitors of AmpC Beta-Lactamase (assay without detergent); Potency, µM (top dose mostly 57.1 µM), inactives show top-dose activity change, negative = inhibition, actives largely listed as inhibitors; 330,000 compounds, 0.52% hits; P00811; AmpC nitrocefin hydrolysis, absorbance 480 nm, 0.0001% Triton;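 note: potency is the fitted concentration of half-maximal effect; plate controls were no compound for no effect and no enzyme for full effect; nearly all actives have a fitted effect of over 20% in size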
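AmpC (5.3 nM in the dispensed reagent) in 20 mM phosphate pH 7.0 with 0.01% (detergent screen) or 0.0001% Triton X-100 was preincubated with compounds for 15 min at room temperature. Nitrocefin was then added from an 800 uM solution, and hydrolysis was followed at 480 nm.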
Cycloheximide cs = Cycloheximide Counterscreen for Small Molecule Inhibitors of Shiga Toxin. cell reporter, cycloheximide protein synthesis inhibition counterscreen. max response, %. 300,000 compounds, 12% hits. AID 2314, 2010; in the data active = max response mostly above about 13%, no sharp cut-off; inactive = mostly below about 14%; note: read at 38.3 µM for the half of the compounds with a filed dose; 0% is about no effect
Active calls of the source: *; ? = inconclusive; · = no result given; + = active, no number; [ ] = dose if it differs, or a comment. This excerpt belongs to a sample that is enriched for hits. Unless noted, calls come from the whole dose curve; as a rule, active = well fitted curve in the direction sought with a large enough effect; inconclusive = small, poorly fitted or top-dose-only effect, or another doubt; inactive = no such curve, though single readings can be large; an effect the other way counts as inactive or inconclusive.

SMILES	AMA1-RON2 inh	AmpC inh detg	SARS PLP yeast	Shiga toxin inh	AmpC no deterg	Cycloheximide cs
CCN1CCN(c2cc(C)c3cc(NC(=S)N4CCCCC4)ccc3n2)CC1	-7%	6%	-3%	54	42%	21*
COc1ccccc1/C=C1\SC(N2CCC(C)CC2)=NC1=O	30%	-7%	-6%	57*	-1%	26*
O=C(O)CCNc1cc(N2CCN(C(=O)c3ccco3)CC2)c2noc3c2c1C(=O)c1ccccc1-3	32µM*	-1%	-6%	-6	166%	-6
Cc1ccc(OCc2cc(C(=O)N(C)Cc3nccn3C)no2)cc1C	4%	-7%	3%	20	72%	22
CCC(=O)N1N=C(c2ccc(NS(C)(=O)=O)cc2)CC1c1ccc(N(C)C)cc1 (centres undefined)	-6%	6%	3%	72*	-5%	30*
CS(=O)(=O)N1CCc2cc(C(=O)OCC(=O)c3ccccc3)ccc21	6%	-2%	-3%	49	2%	23*
CN(C)/C=N/NC(=O)c1ccccc1	3%	?	-1%	31	-20%	4
N#Cc1c(/N=C/c2ccc(-c3ccccc3C(=O)O)o2)sc2c1CCCC2	-4%	?	1%	111*	-26%	60*
O=C(Nc1ccc2nsnc2c1)c1ccc2c(c1)OCO2	-3%	-13%	-3%	64*	-2%	32*
CN1CC(C(=O)c2ccc(F)cc2)C(c2ccc(F)cc2)C1 (centres undefined)	7%	-14%	1%	-7	-13%	-5
CC(=O)Nc1cccc(-c2cn3ccccc3n2)c1	-2%	-3%	-1%	40	-12%	39
CCOc1ccccc1/C=C/C(=O)N1CCN(C(=O)c2ccco2)CC1	-3%	·	1%	·	-3%	·
CCCCC(=O)N(CCOC)c1nnc(-c2ccc(OC)cc2)s1	-6%	?	2%	23	-7%	2
Cn1ccc(NC(=O)Nc2ccc(Cl)cc2Cl)n1	0%	?	-29%	22*	-54%	51*
O=c1[nH]c2ccc(Cl)cc2c(-c2ccccc2)c1SC(=S)N1CCCCC1	14%	-1%	-14%	-24	10µM*	-2
COc1ccc(-c2nc(SCC(=O)N(CC(C)C)c3c(N)n(Cc4ccccc4)c(=O)[nH]c3=O)n[nH]2)cc1	-12%	-8%	-7%	·	-22%	·
O=c1c2cc(N3CCOCC3)ccc2[nH]c(=S)n1Cc1ccccn1	43%	-12%	10%	+	-15%	17*
CCOC(=O)C1(CC2CC2)CCN(C(=O)c2cc(C3CC3)nc3ccccc23)CC1	?	-9%	-1%	55*	114%	34*
O=C(Cn1nc(-c2ccc(Cl)cc2)ccc1=O)NCc1ccc2c(c1)OCO2	-4%	-2%	8%	-8	-1%	-4
N#C/C(=C\c1ccc(Cl)cc1)c1nc2ccccc2[nH]1	·	-2%	·	·	·	·
COC(=O)c1cn[nH]c1NC(=S)Nc1ccc(Cl)c(Cl)c1	39%	?	3%	118*	-37%	71*
O=C(NCc1ccccc1)c1ccc(N2CCC3(CC2)CC(c2ccc(Cl)cc2)=NO3)c([N+](=O)[O-])c1	-22%	-10%	-8%	-9	-34%	-1
O=C(Nc1ccccc1N1CCCCC1)c1cccs1	6%	4%	-8%	-7	-7%	-1
Cc1cc(OCC(=O)NNC(=S)NCC2CCCO2)cc(C)c1Cl (centres undefined)	35%	-2%	-8%	33	-31%	17*
CN(c1ccccc1)c1ccc(/C=N/N2CCOCC2)cc1	11µM*	-5%	-15%	61*	36%	84*
SMILES	AMA1-RON2 inh	AmpC inh detg	SARS PLP yeast	Shiga toxin inh	AmpC no deterg	Cycloheximide cs
CC(C)CNC(=S)N(CCN(C)C)Cc1cc2cc3c(cc2[nH]c1=O)OCCO3	9%	2%	7%	-11	0%	1
O=C(O)c1ccc(N=Nc2c(O)[nH]c3cc(Cl)ccc23)cc1	-7%	-6%	-1%	67*	-24%	36*
CCN(CC)c1ccc(C(=O)Nc2ccccc2)cc1[N+](=O)[O-]	-11%	?	-4%	67*	1%[2.29 µM]	37*
Cc1ccc(C(=O)NCCN2CCNC2=O)cc1	11%	7%	0%	58*	-5%	28*
O=C(/C=C/c1ccc2c(c1)OCO2)Nc1nc2ccc(F)cc2s1	9%	?	1%	63*	-34%	22*
O=C(Nc1ccc2c(c1)Cc1ccccc1-2)c1ccco1	-5%	-12%	-42%	142*	-13%	45*
CC(=O)Nc1ccc(SCC(CC(C)C)N2CCN(C)CCC2=O)cc1 (centres undefined)	·	·	·	6	·	2
O=C(CN1c2ccccc2Sc2ccccc21)NNC(=S)Nc1ccc(Cl)cc1	20%	18%	8%	-6	-48%	-2
N#C/C(=C\c1ccccc1OCC(=O)O)c1nc2ccccc2[nH]1	1%	-15%	-4%	14	-14%	8.3*
COc1ccc(/C(O)=C2/C(=O)C(=O)N(Cc3cccnc3)C2c2ccco2)cc1OC (centres undefined)	-9%	-8%	1%	8	-21%	12
CCC1Sc2ccccc2N(CC(=O)NCCC2=CCCCC2)C1=O (centres undefined)	9%	?	5%	21	-7%	2
Cc1ccccc1NC(=O)c1ccc([N+](=O)[O-])o1	3%	3%	-1%	45*	-11%	30*
COc1ccc(NC(=O)N(C)[C@H]2C[C@H]3c4[nH]c5ccccc5c4CCN3C[C@H]2[C@H](C)O)cc1	-17%	·	·	·	·	·
CC1(C)C=Cc2cc3ccc(=O)oc3cc2O1	2%	3%	-1%	62*	-27%	53*
O=C(Cn1nnc2ccccc2c1=O)NCCc1ccccc1	-2%	-6%	-7%	25*	-13%	15
Cc1ccc(C(=O)NNC(=O)Cc2cccs2)cc1	56%	0%	6%	29	-2%	20*
COc1ccc([C@H]2CC(=O)C=C(c3ccccc3)C2)cc1	5%	-2%	1%	·	-16%	·
CCCc1nc2c(=O)n(C)c(=O)[nH]c2n1CCC	3%	4%	0%	-3	-1%	-1
Oc1ccc(N=Nc2c(O)ccc3ccccc23)cc1	17µM*	?	-26%	-36	-52%	32*
CCOC(=O)CNC(=O)Nc1cc(C(=O)NCc2ccc(C(C)C)cc2)ccc1N1CCCC1	·	1%	·	·	·	·
COc1ccc(C(=O)NC(=S)Nc2ccc3[nH]c(=O)[nH]c3c2)cc1Br	18%	·	·	·	·	·
O=C(COc1cccc(NC(=O)c2cccs2)c1)c1ccc(F)cc1	-2%	-1%	-26%	+	-44%	12

Assay outcomes from PubChem.
